Screening data as filed in PubChem BioAssay.
Sampled rows, rich in hits. Any-hit rate of the full collection: about 10%.
VP16 counter – inhibits Gal4-VP16 luciferase reporter, ROR gamma counter-screen; Drosophila S2 Gal4-VP16 UAS-luciferase, luminescence, 20 h; Potency, µM (highest dose often 53.6 µM), most hits filed as inhibitors; 310,000 tested, 3.5% active; AID 2546;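 further: Gal4-VP16 expression switched on by copper sulfate through the metallothionein promoter; nearly all actives have a fitted effect of over 50% in size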
SW480 rerep – induces DNA re-replication in SW480 colon adenocarcinoma cells; AID 624297; Potency, µM (series often up to 46.1 µM), hits mostly activators; 340,000 tested, 1.8% active; SW480 DNA re-replication, Hoechst DNA content imaging, 48 h; further: nearly all actives have a fitted effect of over 55% in size
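SW480 cells exposed to compounds for 48 hr at 37 C, 5% CO2, then Hoechst-stained 40 min. Nuclear DNA content imaged by fluorescence scanning (405 nm excitation, 500-530 nm emission); re-replication scored as increased high-intensity nuclei.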
KB-3-1 cytotox – KB-3-1 parental cell cytotoxicity; KB-3-1 viability, CellTiter-Glo ATP luminescence, 72 h; Potency, µM (doses to about 46.1 µM), most hits filed as cytotoxic; 400,000 tested, 1.4% active; further: nearly all actives have a fitted effect of over 60% in size
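Screening of KB-3-1 cells (DMEM, 10% FBS, phenol-red free) ran from lowest to highest compound concentration; after 72 h at 37 °C viability was read luminescently and curves fitted.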
RORgamma inh – inhibitors of mouse ROR gamma transcriptional activity; Drosophila S2 Gal4-RORgamma UAS-luciferase reporter, 20 h; Potency, µM (titrated, usually from 53.6 µM), most hits filed as inhibitors; 310,000 tested, 5.4% active; AID 2551; further: nearly all actives have a fitted effect of over 60% in size
Target sequence (P51450 whole entry, looked up, the tested form may be a part): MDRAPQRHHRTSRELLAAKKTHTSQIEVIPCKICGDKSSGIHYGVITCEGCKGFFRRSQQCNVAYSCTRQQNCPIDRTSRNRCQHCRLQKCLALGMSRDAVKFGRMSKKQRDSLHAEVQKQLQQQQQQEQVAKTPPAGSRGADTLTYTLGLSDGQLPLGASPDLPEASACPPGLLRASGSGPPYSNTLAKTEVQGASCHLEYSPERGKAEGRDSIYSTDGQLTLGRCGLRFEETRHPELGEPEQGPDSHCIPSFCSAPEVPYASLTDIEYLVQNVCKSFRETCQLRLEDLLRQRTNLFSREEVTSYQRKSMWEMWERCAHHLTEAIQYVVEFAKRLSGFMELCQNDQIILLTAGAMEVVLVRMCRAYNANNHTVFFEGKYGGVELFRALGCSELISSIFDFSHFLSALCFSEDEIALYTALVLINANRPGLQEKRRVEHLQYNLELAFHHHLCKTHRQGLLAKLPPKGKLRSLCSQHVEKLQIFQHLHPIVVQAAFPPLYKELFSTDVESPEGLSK
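Luminescence from a UAS-regulated Photinus luciferase reporter in stably transfected Drosophila Schneider cells is measured; decreased signal marks ROR gamma inhibition. Fusion expression is induced by 700 uM copper sulfate for 20 hr.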
MCF10A rereplic – DNA re-replication induction in MCF 10a cells | 350,000 tested, 2.9% active | Potency, µM (highest dose often 46.1 µM), actives largely listed as activators | MCF 10A DNA re-replication, Hoechst nuclear intensity, 48 h; further: nearly all actives have a fitted effect of over 50% in size
KB-V1 MDR tox – KB-V1 MDR subline cytotoxicity; KB-V1 MDR cells viability, CellTiter-Glo, 72 h; Potency, µM (top dose mostly 46.1 µM), hits mostly cytotoxic; 400,000 tested, 3.4% active; AID 1347076; further: nearly all actives have a fitted effect of over 60% in size
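Cytotoxicity toward P-gp-expressing KB-V1 cells was determined as loss of CellTiter-Glo luminescence after 72 h at 37 degrees C. Compounds were tested in quantitative HTS format across a concentration range, with curves fitted to normalized data.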
Numbers stand for hits; - = inactive; ? = inconclusive; . = no result given; [ ] = dose if it differs, or a comment. The call rests on the fitted dose curve; in most records, active means well fitted curve in the direction sought with a large enough effect; inconclusive means small, poorly fitted or top-dose-only effect, or another doubt; inactive means no such curve, though single readings can be large; an effect the other way counts as inactive or inconclusive.

SMILES	VP16 counter	SW480 rerep	KB-3-1 cytotox	RORgamma inh	MCF10A rereplic	KB-V1 MDR tox
C#CCN(Cc1ccccc1)S(=O)(=O)C=C	.	?	?	.	26µM	-
Cc1cccc(NC(=O)Cn2c(=O)n(Cc3ccc4c(c3)OCO4)c(=O)c3ccccc32)c1	.	.	-	.	.	-
O=C(c1ccco1)N1CCC2(CC1)CCN(c1ccccn1)CC2	-	.	.	-	.	.
O=c1c2ccccc2nc(COc2ccccc2)n1/N=C/c1cc([N+](=O)[O-])ccc1O	4µM	-	?	5µM	-	7.3µM
COc1ccc(/C=C/C(=O)C(C(N)=O)=C2SCCS2)cc1	-	-	?	-	-	?
S=C(NN=Cc1ccccn1)N(Cc1ccccn1)Cc1ccccn1	.	5.8µM	6.5µM	.	13µM	?
Cc1cccc(N=C2Sc3nc4c(C)c(C)ccc4cc3CN2CCN2CCOCC2)c1	-	-	-	-	12µM	-
Nc1nnnn1/N=C/c1ccc(O)cc1	-	-	-	-	?	-
COc1ccccc1NC(=O)C1=C(C)Nc2nc(SCc3ccc(Cl)cc3)nn2C1c1ccccc1Cl (stereo not given)	.	.	-	.	.	-
Cc1cc(OC(C)C(=O)N2CCN(CCc3ccccn3)CC2)ccc1Cl (stereo not given)	.	.	-	.	.	?
NC(Cc1ccc(Cl)cc1)c1csc(Nc2ccc(C(F)(F)F)cn2)n1 (stereo not given)	.	.	-	.	.	?
O=C(NC(c1ccco1)c1cc(Cl)c2cccnc2c1O)c1cccs1 (stereo not given)	.	.	-	.	.	?
O=C(CN1CCN(c2ccc(F)cc2)CC1)N1CCOCC1	-	-	-	-	?	-
COc1ccc(C2=Nc3ccccc3N(C(=O)c3ccc4ncccc4c3)C2C(=O)NC2CCCC2)cc1 (stereo not given)	.	.	-	.	.	?
COc1ccc(NC(=S)NCCCCCC(=O)C[N+](=O)[O-])cc1	?	-	-	4.5µM	-	-
Cc1ccc(Cl)cc1N1CCN(S(=O)(=O)c2ccc3c(c2)CCCN3C(=O)C2CCC2)CC1	.	.	-	.	.	-
COc1ccc(C2CC(c3ccccc3)Oc3ccc(OC)cc32)cc1 (stereo not given)	-	.	.	-	.	.
CCn1c([N+](=O)[O-])nc2c1c(=O)[nH]c(=O)n2C	17.8µM	8.2µM	?	0.562µM	5.8µM	?
CC(C)(C)c1nnc(NC(=O)Cc2ccccc2[N+](=O)[O-])s1	?	-	?	?	-	?
Cc1cccnc1NC(=S)NC(=O)c1cccs1	10µM	?	-	3.98µM	-	-
Cc1ccn2c(c1)nc(=S)n2C(=O)c1ccccc1	2.51µM	-	-	3.98µM	-	-
COC(=O)Cn1nc(-c2ccc(C)c(S(=O)(=O)N(C)C)c2)c2ccccc2c1=O	-	-	-	-	-	18.4µM
CCOC(=O)c1[nH]c2ccccc2c1NC(=O)c1ccc(OC(C)C)cc1	.	.	-	.	.	-
COc1cccc(/C=N/NC(=O)CC2C(=O)NN=C2C)c1OC (stereo not given)	-	-[9.22 µM]	-	-	-	-
Cc1noc(C)c1CSc1nnc(-c2cccnc2)n1C1CCCCC1C (stereo not given)	-	-	-	-	-	23.1µM
SMILES	VP16 counter	SW480 rerep	KB-3-1 cytotox	RORgamma inh	MCF10A rereplic	KB-V1 MDR tox
O=C(CSc1nnc(-c2cccnc2)n1Cc1ccco1)N1c2ccccc2Sc2ccccc21	?	-	-	13µM	-	6.5µM
CCOC(=O)c1cnc(Nc2nc3ccccc3o2)nc1CSc1nnc(C)s1	.	0.65µM	-	.	?	?
COc1ccc(NS(=O)(=O)NC(=O)c2c[nH]c3ccccc23)cc1	-	-	-	-	-	-
CCN(CC)S(=O)(=O)c1cccc(NC(=O)c2ccc(-n3nc(C)cc3C)cc2)c1	-	-	?	?	-	2.91µM
CCN(c1ccccc1)S(=O)(=O)c1ccc(Cl)c(NC(=O)CN2CCN(C)CC2)c1	.	-	-	.	16.4µM	-
O=C1c2ccc(-c3nc4ccccc4o3)cc2C(=O)N1Cc1cccnc1	.	?	-	.	9.2µM	-
O=C(Nc1ccccc1O)c1c(O)c2c([nH]c1=O)CCCC2	?	16µM	-	-	21µM	-
CCN1CCN(CNC(=O)c2cnccn2)CC1	-	-	?	-	-	23µM
CCn1c(=O)n(CCOC)c(=O)c2c3c(sc21)CCCC3	-	-	?	-	-	?
Cc1ccccc1-n1c(SCC(=O)Nc2ccc3c(c2)OCO3)nnc1-c1ccccn1	-	?	?	-	-	2.1µM
CC(=O)c1c(C)[nH]c(C(=O)OCCOc2ccccc2)c1C	8.91µM	-	?	11.2µM	-	6.51µM
Cc1ccc(NC(=O)C2CCCC2)cc1Cl	.	-	-	.	-	-
Cc1ccccc1NC(=O)CSc1nc(N)c(C#N)c(-c2cccs2)c1C#N	-	-	-	-	-	-
Cc1cc(C)cc(C(=O)N(C)[C@H](Cc2ccc(-c3ccccc3)cc2)C(=O)N[C@@H](Cc2c[nH]c3ccccc23)C(=O)O)c1	-	.	.	-	.	.
CSc1cccc(NC(=S)N2CCC(N(C)C3CCCC3)CC2)c1	-	-	-	-	-	?
O=C(NC(=S)Nc1cc([N+](=O)[O-])ccc1O)c1cccnc1	13µM	-	?	2µM	-	-
COc1cccc(CNC(=O)C2CCCN(c3nn4cc(-c5ccc(C)cc5)nc4s3)C2)c1 (stereo not given)	.	.	-	.	.	-
O=C(c1ccncc1)N1CCC2(CCN(Cc3ccncc3)CC2)CC1	-	.	.	-	.	.
Cc1nn(C)c(C(=O)Nc2ccn(C34CC5CC(CC(C5)C3)C4)n2)c1[N+](=O)[O-]	-	?	-	-	?	-
CC1=NN(c2ccccc2)C(=O)C1N=Nc1cccc(O)c1 (stereo not given)	?	-	?	?	?	-
CC1(C)Cc2[nH]c(=S)c(C#N)cc2CO1	?	-	-	20µM	?	-
O=c1[nH]c(-c2ccccc2)nc2sc(-c3ccccc3)cc12	-	2.9µM	?	-	10µM	?
C=CCn1c(C)c(C(C)=O)c(N2CCN(C(c3ccccc3)c3ccccc3)CC2)nc1=S	?	-	-	18µM	-	?
O=C(CN1C(=O)c2cccc3cccc1c23)N1CCN(c2cccc(Cl)c2)CC1	-	-	-	-	-	-
COc1ccccc1NC(=O)c1cnc(SCC(=O)N2CCOCC2)n(C)c1=O	.	.	-	.	.	-
c1ccc2oc(-c3nn4c(Cn5cnc6ccccc65)nnc4s3)cc2c1	.	-	-	.	-	-
COc1cccc(N(CC(=O)NC2CCCCC2)C(=O)c2snc(C(N)=O)c2N)c1	-	-	-	?	-	?
C(=C\c1ccccc1)/C=N/Nc1nc(N2CCCCC2)nc(N2CCCCC2)n1	-	-	?	0.79µM	-	?
